According to PubChem BioAssay (Tox21):
Results filed as inconclusive are left out. Where a call stands in place of a potency, no number is given. A structure can be active in one record and inactive in another. The source made the active and inactive calls. Unless noted, the call rests on the fitted dose curve; in most records, active means well fitted curve in the direction sought with a large enough effect in the repeat runs; inconclusive means weak or mixed curves; inactive means no such curve, though single readings can be large; an effect the other way counts as inactive or inconclusive. Positions of bridges follow the written chain, without caps; N, C: chain ends. Non-standard residues stand in square brackets, D forms with d. Residues, ends and D or L forms follow the SMILES beside them. hArg = N=C(N)NCCCC[C@H](N)C(=O)O; Mpa = O=C(O)CCS

Key:
[1] = qHTS assay to identify small molecule antagonists of the thyroid receptor (TR) signaling pathway - cell viability counter screen (AID 743064); further: nearly all actives have a fitted effect of over 50% in size; further: potency means the concentration at half of the fitted maximal effect
Method in brief: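 Compounds were tested on GH3.TRE-Luc cells in the presence of T3 at 1 nM final. Following 23.5 h at 37 °C, cell viability was quantified by CellTiter-Fluor.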

[2] = qHTS assay to identify small molecule antagonists of the thyroid receptor (TR) signaling pathway (AID 743065); further: nearly all actives have a fitted effect of over 55% in size; further: potency means the concentration at half of the fitted maximal effect
Method in brief: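 GH3.TRE-Luc rat pituitary cells (two TREs driving luciferase) were dosed with compound, then stimulated with 1 nM T3 (final) for 23.5 h at 37 C. ONE-Glo luminescence was the read-out, with CellTiter-Fluor fluorescence as the cytotoxicity counter-screen.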

[3] = test system: thyroid hormone receptor (rat, GH3 cells); assay: qHTS assay to identify small molecule agonists of the thyroid receptor (TR) signaling pathway (AID 743066; calls by dose curve)
[4] = qHTS assay to identify small molecule antagonists of the estrogen receptor alpha (ER-alpha) signaling pathway - cell viability counter screen (AID 743074; calls by dose curve;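 further: HEK293 cells carrying ER-alpha-UAS-bla reporter stimulated with 17beta-estradiol; nearly all actives have a fitted effect of over 45% in size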)
[5] = qHTS assay to identify small molecule antagonists of the estrogen receptor alpha (ER-alpha) signaling pathway using the BG1 cell line - cell viability counter screen (AID 743081);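 further: compound given together with 17beta-estradiol as the ER stimulus; series mostly up to about 70 µM; nearly all actives have a fitted effect of over 45% in size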
Aromatase (Homo sapiens) = Aromatase (Homo sapiens) (UniProt P11511); assay: qHTS assay to identify aromatase inhibitors (AID 743083); further: series mostly up to about 70 µM; nearly all actives have a fitted effect of over 55% in size
Sequence of Aromatase (Homo sapiens) (P11511 whole entry, looked up): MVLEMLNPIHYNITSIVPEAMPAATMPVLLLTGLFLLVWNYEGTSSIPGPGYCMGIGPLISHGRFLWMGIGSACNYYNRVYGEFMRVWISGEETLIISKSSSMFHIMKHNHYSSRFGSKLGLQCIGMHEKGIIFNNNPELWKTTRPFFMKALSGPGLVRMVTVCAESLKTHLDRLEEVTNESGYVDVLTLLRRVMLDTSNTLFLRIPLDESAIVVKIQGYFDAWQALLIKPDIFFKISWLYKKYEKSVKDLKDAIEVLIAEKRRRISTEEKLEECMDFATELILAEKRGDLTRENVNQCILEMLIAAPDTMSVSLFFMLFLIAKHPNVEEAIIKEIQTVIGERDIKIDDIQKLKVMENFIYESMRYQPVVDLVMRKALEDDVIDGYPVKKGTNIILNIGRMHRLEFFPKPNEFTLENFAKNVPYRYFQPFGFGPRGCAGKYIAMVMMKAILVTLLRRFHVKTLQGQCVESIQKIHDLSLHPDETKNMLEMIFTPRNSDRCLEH

[6] = molecular target: Estrogen receptor (Homo sapiens) (UniProt P03372); assay: qHTS assay to identify small molecule antagonists of the estrogen receptor alpha (ER-alpha) signaling pathway (AID 743069; active means well fitted curve in the direction sought with a large enough effect in the signal ratio in the repeat runs, not every such curve was filed as active; the % refers to the signal ratio)
Sequence of Estrogen receptor (Homo sapiens) (P03372 whole entry, looked up): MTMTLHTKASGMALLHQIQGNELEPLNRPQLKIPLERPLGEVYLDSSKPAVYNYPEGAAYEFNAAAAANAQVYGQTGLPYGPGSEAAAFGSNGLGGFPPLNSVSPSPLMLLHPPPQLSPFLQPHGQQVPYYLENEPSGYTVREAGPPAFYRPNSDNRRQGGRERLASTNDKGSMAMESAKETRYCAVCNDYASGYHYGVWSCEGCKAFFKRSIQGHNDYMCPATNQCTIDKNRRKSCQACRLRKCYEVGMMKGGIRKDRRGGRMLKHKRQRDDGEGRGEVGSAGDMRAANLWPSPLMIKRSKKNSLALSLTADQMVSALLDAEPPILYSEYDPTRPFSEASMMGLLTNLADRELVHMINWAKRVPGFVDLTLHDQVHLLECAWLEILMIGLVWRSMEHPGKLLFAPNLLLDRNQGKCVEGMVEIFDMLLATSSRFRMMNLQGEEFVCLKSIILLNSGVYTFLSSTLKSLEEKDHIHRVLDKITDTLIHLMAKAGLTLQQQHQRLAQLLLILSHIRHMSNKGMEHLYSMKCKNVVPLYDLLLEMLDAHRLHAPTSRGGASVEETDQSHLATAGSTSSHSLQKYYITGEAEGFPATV
Method in brief: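 HEK293 ER-alpha-UAS-bla GripTite cells, held overnight in 2% charcoal-stripped FBS, 5,000 cells/well, preincubated 4 h, then compound plus 17beta-estradiol for 18 h at 37C. Beta-lactamase read by LiveBLAzer B/G FRET substrate, 2 h at room temperature.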

[7] = molecular target: Estrogen receptor (Homo sapiens) (UniProt P03372); assay: qHTS assay to identify small molecule agonists of the estrogen receptor alpha (ER-alpha) signaling pathway (AID 743075; calls by dose curve)
[8] = molecular target: Estrogen receptor (Homo sapiens) (UniProt P03372); assay: qHTS assay to identify small molecule agonists of the estrogen receptor alpha (ER-alpha) signaling pathway using the BG1 cell line (AID 743079); further: nearly all actives have a fitted effect of over 20% in size; further: potency means the concentration at half of the fitted maximal effect
[9] = qHTS assay to identify small molecule antagonists of the estrogen receptor alpha (ER-alpha) signaling pathway using the BG1 cell line (AID 743080; calls by dose curve;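 further: BG1 cells stimulated with 17beta-estradiol alongside compound; series mostly up to about 70 µM; nearly all actives have a fitted effect of over 25% in size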)
Method in brief: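 BG1-Luc-4E2 cells (endogenous full-length ER-alpha, 4xERE luciferase) hormone-starved 5 days in charcoal-stripped FBS, plated 4,000/well for 24 h, then compound plus 17beta-estradiol for 21.5 h at 37 C; ONE-Glo luminescence read.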

SMILES	Potency [1]	Potency [2]	outcome [3]	outcome [4]	Potency [5]	outcome (Aromatase (Homo sapiens))	outcome [6]	Potency [7]	Potency [8]	outcome [9]
Cn1c(=O)c2c(ncn2CCO)n(C)c1=O	inactive	inactive	inactive	inactive	inactive	inactive				
CC1(C)CC(OC(=O)CCCCCCCCC(=O)OC2CC(C)(C)NC(C)(C)C2)CC(C)(C)N1	2.96 µM (active)	5.91 µM (active)	inactive		inactive	inactive	inactive	inactive	inactive	inactive
O=C(O)CONC(=O)c1ccccc1	inactive	inactive	inactive	inactive	inactive					
Cc1c(C(=O)c2c[nH]n(C)c2=O)ccc(S(C)(=O)=O)c1C1=NOCC1	inactive	inactive	inactive	inactive	inactive	inactive		inactive	inactive	inactive
C=CCSSCCC	inactive	inactive	inactive	inactive	inactive	inactive		inactive	inactive	inactive
CCCCCCC1(C)CCC(=O)O1 (centres undefined)	inactive	inactive	inactive		inactive	inactive	inactive	inactive	inactive	inactive
c1ccc(-c2nn[nH]n2)cc1	inactive	inactive	inactive	inactive	inactive	inactive		inactive	inactive	inactive
CCCCOCCOC(=O)COc1ccc(Cl)cc1Cl	inactive	inactive	inactive	inactive	inactive	inactive	inactive	inactive		inactive
COS(=O)(=O)O	inactive	inactive	inactive	inactive	inactive	inactive				
CC(CO)(CO)CO	inactive	inactive	inactive	inactive	inactive	inactive	inactive	inactive		inactive
CCCCCCCCCCCCCBr	inactive	inactive	inactive	inactive	inactive	inactive				
C[C@]12CCC(=O)C=C1CC[C@H]1[C@@H]3CC[C@](O)(C(=O)CO)[C@@]3(C)C[C@H](O)[C@@]12F	inactive	inactive	inactive	inactive	inactive	inactive		inactive	4.73 µM (active) and inactive	
CN1C[C@@H]2C[C@H]1CN2c1cc2c(cc1F)c(=O)c(C(=O)O)cn2C1CC1	inactive	inactive	inactive	inactive	inactive	inactive		inactive	inactive	inactive
O=C(O)c1cc2ccccc2nc1C(=O)O	inactive	inactive	inactive	inactive	inactive	inactive	inactive	inactive		inactive
CCCc1ccc(O)cc1	inactive	inactive	inactive	inactive	inactive	inactive	inactive	inactive		inactive
Cc1cc(-c2ccccc2)nnc1NCCN1CCOCC1	inactive	inactive	inactive	inactive	inactive	inactive	inactive	inactive		inactive
CC(=O)Nc1ccc(OC(=O)c2ccccc2OC(C)=O)cc1	inactive	inactive	inactive	inactive	inactive	inactive		inactive	inactive	inactive

SMILES	Potency [1]	Potency [2]	outcome [3]	outcome [4]	Potency [5]	outcome (Aromatase (Homo sapiens))	outcome [6]	Potency [7]	Potency [8]	outcome [9]
NC(=O)[C@@H]1CSSCCC(=O)N[C@@H](CCCCN=C(N)N)C(=O)NCC(=O)N[C@@H](CC(=O)O)C(=O)N[C@@H](Cc2c[nH]c3ccccc23)C(=O)N2CCC[C@H]2C(=O)N1 ([Mpa][hArg]GDWPC-NH2; disulfide 1-7)	inactive	inactive	inactive	inactive	inactive	inactive	inactive			inactive
Cc1c(N)cccc1Cl	inactive	inactive	inactive		inactive	inactive	inactive	inactive		inactive
CCn1cc(C(=O)O)c(=O)c2cnc(N3CCCC3)nc21	inactive	inactive	inactive	inactive	inactive					
N#Cc1ccccc1O	inactive	inactive	inactive	inactive	inactive	inactive		inactive	inactive	inactive
Cc1ccc2c(c1)C(=O)c1ccccc1C2=O	inactive	inactive	inactive	inactive	inactive	inactive		inactive	34.2 µM (active)	
CC(C)NCC(O)c1ccc2ccccc2c1 (centres undefined)	inactive	inactive	inactive	inactive	inactive	inactive				
c1ccc2c(CC3=NCCN3)cccc2c1	inactive	inactive	inactive	inactive	inactive	inactive				inactive
CC(=O)CC(=O)OC(C)(C)C	inactive	inactive	inactive	inactive	inactive	inactive	inactive	inactive		inactive
CC(C)=CCC[C@@](C)(O)[C@H]1CC=C(C)CC1	inactive	inactive	inactive	inactive	inactive	inactive				
CC(C)CCOC(=O)c1ccccc1	inactive	inactive	inactive	inactive	inactive	inactive				
N[C@@H](Cc1ccc(O)cc1)C(=O)O	inactive	inactive	inactive	inactive	inactive	inactive				
C/C=C(\C)C(=O)OCCc1ccccc1	inactive	inactive	inactive	inactive	inactive	inactive				
CC(C)=CCC/C(C)=C/COC=O	inactive	inactive	inactive	inactive	inactive	inactive				
CC(O)CC(C)O (centres undefined)	inactive	inactive	inactive	inactive	inactive	inactive				
O=C(CN1CCNCC1)NC1CCCCC1	inactive			inactive	inactive	inactive	inactive	inactive	inactive	inactive
COc1ccc(CCO)cc1	inactive	inactive	inactive	inactive	inactive	inactive				
